Compound activity deposited in PubChem by several laboratories.
proKLK7 act = proKLK7 (human) activation, primary screen; activation, % at 7 µM; P49862; purified proKLK7, EDANS-DABCYL substrate fluorescence; 100% is mature enzyme control, 0% vehicle; 370,000 compounds, 0.9% hits;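 active = activation above the mean of all tested compounds plus 3 SD, computed per campaign excluding outliers beyond control limits, cut at about 13% in these data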
ADAM10 inh = inhibits human ADAM10. 370,000 compounds, 0.62% hits. recombinant ADAM10, EDANS/DABCYL FRET peptide cleavage, 3 h. inhibition, % at 7 µM. O14672;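 active = inhibition above a per-campaign cutoff equal to the mean of compounds falling between control-based bounds plus 3 SD, cut at about 20% in these data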;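 note: 0% = DMSO wells while the 100% control is not disclosed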
GC-A act = GC-A (human) enzyme activation; 370,000 compounds, 0.14% hits; AID 1671463; P16066; HEK293 GC-A cells, cGMP TR-FRET, EC30 ANP; 0% at EC30 ANP, 100% saturating ANP; activation, % at 10 µM; in the data active = activation above about 40%
GC-B act = GC-B (human) receptor activation | P20594 | HEK293-GC-B cells, CNP EC30, cGMP TR-FRET; 0% at EC30 CNP, 100% saturating CNP | activation, % at 10 µM | 370,000 compounds, 0.11% hits;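 active = activation at 10 µM reaching about 35% in either raw or pattern-adjusted values, limit read from the data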
ADAM17 inh = inhibits human ADAM17 | P78536 | recombinant ADAM17, EDANS/DABCYL FRET peptide cleavage | inhibition, % at 6.95 µM | 370,000 compounds, 0.83% hits | AID 720648;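 active = inhibition above the mean of compounds lying between control limits plus 3 SD, set per campaign, cut at about 8.5% in these data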;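 note: 0% = DMSO-only wells as the low control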
proKLK7 act conf = proKLK7 activation, confirmation; shares compounds with proKLK7 act; purified proKLK7, EDANS-DABCYL substrate fluorescence; scaled: vehicle 0, mature enzyme 100; activation, % at 7 µM; 3,200 compounds, 68% hits;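 active = activation, as change over the incubation, above the mean of all tested compounds plus 3 SD, cut at about 13% in these data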
EDANS interfere = optically interferes with EDANS-DABCYL signal, flagging KLK7 hits. AID 686952. shares compounds with proKLK7 act. 3,200 compounds, 80% hits. activation, % at 7 µM. EDANS-DABCYL substrate fluorescence interference, no enzyme, 4 h; solvent 0%, active enzyme control 100%;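 active = activation above the all-compound mean plus 3 SD, ignoring values outside control-based bounds, cut at about 4.8% in these data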;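 note: value is the 4 h activation minus the activation read at time zero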
K7 EDANS ctr = EDANS fluorescence interference in dose response, no enzyme; shares compounds with proKLK7 act; EDANS-DABCYL peptide fluorescence interference; EC50, µM; 250 compounds, 20% hits; AID 720493;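 active = compounds that raise the fluorescence signal in this interference counterscreen, with EC50 at or below 10 µM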;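 note: intact quenched peptide substrate alone read at 355 nm excitation and 520 nm emission; signal is fluorescence gain from T0 to T4 after four hours at room temperature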
The depositor's hits bear a star; i = inactive; x = no result shown. Hits are enriched below; roughly 2.2% of the tested compounds scored in any of these assays.

SMILES | proKLK7 act | ADAM10 inh | GC-A act | GC-B act | ADAM17 inh | proKLK7 act conf | EDANS interfere | others
O=c1cc(CN2CCOCC2)c2ccc(O)c(O)c2o1 | 1.6 | -3.8 | -1.5 | -5.5 | -3.4 | x | x
COC(=O)[C@]12C[C@H](CC(=O)NCc3ccc(C)o3)C(=O)N(Cc3cccc4ccccc34)C1=C[C@H](C(C)(C)C)O[C@@H]2C | 1.1 | 4.6 | -7.6 | -4.5 | 4.1 | x | x
O=C1c2cccc3cccc(c23)C(=O)N1OS(=O)(=O)c1ccccc1 | 26.1* | -19.6 | -3.7 | -18.0 | -6.0 | -178.6 | -10.2
Cc1ccc(S(=O)(=O)NC[C@@H]2C[C@H](c3ccccc3)ON2S(=O)(=O)c2ccc(C)cc2)cc1 | x | 16.1 | 0.2 | -3.4 | 7.3 | x | x
CCCC1C2CN(C(C)C)CC=C2C(C#N)=C(N)C1(C#N)C#N (stereo not given) | 23.5* | i | -1.8 | 2.9 | -267.8 | 11.5 | 13.9*
CCOC(=O)c1nn(-c2ccccc2)c(C#N)c1N | 25.4* | i | -4.8 | -7.2 | i | 17.7* | 24.6*
COc1ccc(C2C(C(=O)N3CCC(C)CC3)CC(=O)N2c2ccc(OC)cc2)cc1 (stereo not given) | 0.2 | 2.1 | -5.1 | 0.7 | -0.4 | x | x
CCCS(=O)(=O)c1c(S(=O)(=O)CCC)c2cc(-c3ccncc3)ccn2c1C(=O)OC | 66.0* | i | 2.0 | 2.3 | i | 67.2* | 64.5*
CCc1ccc(-c2cc(C(=O)O)c3ccccc3n2)s1 | 66.0* | i | -2.7 | 1.9 | i | 60.4* | 60.0*
CC(C)c1cc(NCC2CCCO2)n2c(nc3ccccc32)c1C#N (stereo not given) | 21.1* | i | 12.0 | 14.1 | i | -11.5 | -16.5
CCN(CC)C(=O)c1oc(=O)c2ccccc2c1-c1ccc(C)cc1 | -0.3 | 12.3 | -7.0 | -18.6 | 0.7 | x | x
N#Cc1nc(-c2ccccc2)oc1NCCN1CCCCC1 | 40.2* | i | -3.7 | 5.1 | -168.6 | 8.4 | 10.5*
Nc1ccc(-c2nc3ccc(N)cc3o2)cc1 | 56.0* | i | x | x | i | 69.8* | 73.0*
C=CCNC(=S)NNC(=O)c1ccc(=O)n(Cc2ccccc2)c1 | 0.0 | 5.5 | -3.7 | -1.6 | -1.6 | x | x
Cc1ccc(NC(CC(=O)c2ccccc2)c2ccc(F)cc2)cc1 (stereo not given) | 0.1 | 1.9 | -4.5 | 1.4 | -2.3 | x | x
Cc1ccc(-c2cc(C(=O)NCc3ccco3)c3ccccc3n2)o1 | 18.1* | i | 13.4 | -4.3 | -182.6 | -11.3 | -2.1
C=CCOc1ccc2c(OC)c3ccoc3nc2c1OC | 18.7* | i | -2.6 | -2.1 | -268.1 | -6.4 | -17.4
Cc1cc(C(=O)NCc2ccco2)c2ccccc2n1 | -1.2 | -16.4 | -1.8 | -1.2 | -8.6 | x | x
CNC(=S)NNC(=O)c1cccn(Cc2ccc(Cl)c(Cl)c2)c1=O | 20.7* | -318.5 | 1.1 | 3.1 | -54.6 | 30.8* | 34.5*
CCOc1ccc(S(=O)(=O)n2cc(-c3ccc(F)cc3)c(N)n2)cc1 | 0.2 | 11.8 | -0.1 | 0.1 | 2.5 | x | x
NC(=O)C1CCN(c2nc(-c3ccc(Oc4ccccc4)cc3)cs2)CC1 | x | 12.1 | -3.4 | -10.4 | 3.8 | x | x
CCOC(=O)c1cnc2c(c(C)nn2C)c1Oc1cc(Cl)cc(Cl)c1 | 0.3 | 1.1 | -2.4 | -10.3 | -0.2 | x | x
CN(C)c1ccc(C=C2C=Cc3ccccc32)cc1 | 0.6 | 4.7 | -0.6 | -1.2 | -1.6 | x | x
Cc1ccc(NC(=O)CN2C(=O)S/C(=C\c3cc(C)n(C)c3C)C2=O)cc1 | 19.6* | -1.8 | 1.2 | -1.1 | -1.1 | 6.8 | -0.2
O=C1NC(c2ccc(O)cc2)Nc2ccccc21 (stereo not given) | 28.5* | -454.4 | 0.7 | 6.1 | -185.4 | 25.2* | 26.9*
